Compound activity deposited in PubChem BioAssay by National Center for Advancing Translational Sciences (NCATS).
Shiga inhibitor = inhibitors of Shiga toxin in Vero cells; Vero cells, Shiga toxin protein synthesis inhibition reporter; inhibition, % at 38.7 µM; actives 9.2% (n = 290,000); in the data active means inhibition mostly above about 28%, no sharp cut-off; inactive means mostly below about 43%; further: 0% is about no effect
CHX counter = affects cycloheximide protein synthesis inhibition readout, counter-screen; cell reporter, cycloheximide protein synthesis inhibition counterscreen; actives 12% (n = 300,000); max response, %; AID 2314; in the data active means max response mostly above about 13%, no sharp cut-off; inactive means mostly below about 14%; further: read at 38.3 µM for the half of the compounds with a filed dose; 0% is about no effect
Sm TGR inh = blocks Schistosoma mansoni thioredoxin glutathione reductase. Q962Y6. actives 3% (n = 360,000). Potency, µM (series often up to 114 µM), for the others: at the top dose activity change, negative = inhibition, usual class: inhibitors. AID 485364. purified TGR, DTNB reduction, TNB absorbance 405 nm; further: potency means the concentration at half of the fitted maximal effect; on the % scale 0 is the no-effect control and ±100 the full control effect; nearly all actives have a fitted effect of over 60% in size
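Kinetic colorimetric format: TGR-catalysed, NADPH-driven DTNB reduction monitored via TNB absorbance. Enzyme dispensed at 20 nM; compound exposure 15 min at room temperature before reaction start.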
LmPK inh = LmPK (Leishmania mexicana) enzyme inhibition. Q27686. purified LmPK, Kinase-Glo ATP luminescence, 1 h. Potency, µM (titrated, usually from 57.5 µM), without a hit: at the top dose activity change, negative = inhibition, most hits filed as inhibitors. actives 0.37% (n = 290,000). AID 1721; further: potency means the concentration at half of the fitted maximal effect; on the % scale 0 is the no-effect control and ±100 the full control effect
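Purified LmPK (0.1 nM) converted ADP (0.1 mM) to ATP with PEP (0.5 mM) in imidazole buffer pH 7.2 with KCl and MgCl2, 1 h at room temperature. ATP was read by Kinase-Glo luminescence; data normalized to uninhibited and no-enzyme controls.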
Tb PYK inh = blocks Trypanosoma brucei pyruvate kinase. TbPYK enzyme, Kinase-Glo Plus ATP luminescence, 45 min. Potency, µM (titrated, usually from 76.8 µM), for inactives: top-dose activity, negative = inhibition, actives largely listed as inhibitors. actives 0.12% (n = 410,000); further: potency means the concentration at half of the fitted maximal effect; on the % scale 0 is the no-effect control and ±100 the full control effect; nearly all actives have a fitted effect of over 50% in size
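Readout: single end-point luminescence (Kinase-Glo Plus, 10 min). Reaction conditions were TbPYK/substrate plus 130 uM ADP, 45 min at RT, pH 7.2 TEA buffer. No-enzyme wells served as controls, and data were normalized before concentration-response fitting.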
FBPA Giardia inh = blocks Giardia fructose-bisphosphate aldolase activity. Potency, µM (highest dose often 59.6 µM), without a hit: at the top dose activity, negative = inhibition, actives largely listed as inhibitors. actives 0.71% (n = 290,000). purified Giardia FBPA; further: potency means the concentration at half of the fitted maximal effect; on the % scale 0 is the no-effect control and ±100 the full control effect; nearly all actives have a fitted effect of over 55% in size
Target sequence (A8B2U2 whole entry, looked up): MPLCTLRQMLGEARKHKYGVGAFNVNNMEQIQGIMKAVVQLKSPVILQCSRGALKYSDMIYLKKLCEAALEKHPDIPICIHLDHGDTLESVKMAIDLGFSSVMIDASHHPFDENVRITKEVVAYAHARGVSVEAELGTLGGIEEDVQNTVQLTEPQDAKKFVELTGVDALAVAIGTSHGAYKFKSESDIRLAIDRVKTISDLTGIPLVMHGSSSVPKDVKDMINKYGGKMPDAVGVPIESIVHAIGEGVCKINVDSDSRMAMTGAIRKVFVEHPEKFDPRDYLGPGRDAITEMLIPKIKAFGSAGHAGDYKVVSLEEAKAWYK
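Giardia FBPA (40 nM reagent) was preincubated 10 min at RT with compound (up to 57.5 uM final), then substrate plus GAPDH/TPI/NAD/arsenate coupling system with diaphorase/resazurin was added; resorufin fluorescence (525/598 nm) was read after 20 min.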
Numbers without * were called inactive; u = inconclusive; x = no result given; + = active, no number; [ ] = remark or other dose. Only a selection was taken, and hits are over-represented in it overall. Unless noted, the call rests on the fitted dose curve; in most records, active means well fitted curve in the direction sought with a large enough effect; inconclusive means small, poorly fitted or top-dose-only effect, or another doubt; inactive means no such curve, though single readings can be large; an effect the other way counts as inactive or inconclusive.

SMILES | Shiga inhibitor | CHX counter | Sm TGR inh | LmPK inh | Tb PYK inh | FBPA Giardia inh
COC(=O)C1=C(CN2CCCc3ccccc32)NC(=O)NC1c1ccc(F)cc1 (configuration not stated) | 101.4* | 20.5 | -31.8% | 2.0% | 1.7% | -21.0%
CCOc1ccc2nc(N(CCN(CC)CC)C(=O)c3ccc([N+](=O)[O-])cc3)sc2c1 | -15.1 | -1.9 | 0.2% | -0.9%[11.5 µM] | 1.8% | -0.7%
CCOc1ccccc1C1CC(=O)NC(C)=C1C(=O)OCc1ccc(C)cc1 (configuration not stated) | x | x | -5.1% | x | 0.9% | x
COc1ccc(-n2c(O)c(/C=N/NS(=O)(=O)c3ccc(C)c([N+](=O)[O-])c3)c3ccccc3c2=O)cc1OC | -10.4 | -4.2 | 10µM* | 2.0% | -17.9% | -9.6%
NC(=O)C1c2ccccc2CCc2ccccc21 | x | x | x | x | 1.6% | x
CC(C)(O)C(=O)NN(Cc1ccccc1)c1ccccc1 | 33.3* | 27.7* | -2.4% | -2.9% | 2.9% | -2.9%
COc1ccc(C2C(C(=O)c3cccs3)=C(O)C(=O)N2Cc2cccnc2)cc1OC (configuration not stated) | 110.4* | 37.8* | 15.5% | 0.5% | 2.5% | -1.7%
COc1ccc(NC(=O)CSc2nnc(-c3nonc3NC(C)=O)n2C)cc1Cl | x | x | 2.3% | x | 3.2% | x
COc1ccc(N(/N=C2\Sc3ccccc3C2=O)C(C)=O)cc1 | + | 60.0* | 0.1% | -2.9% | 6.3% | 3.0%
Cc1ccc(-n2nc(-c3ccco3)cc2C(=O)O)cc1 | -6.0 | 7.8 | 25.1µM* | 14.8% | -7.3% | 9.7%
CCOC(=O)C(C)NC(=O)c1cc2c(=O)[nH]c3ccc(C)cc3c2s1 (configuration not stated) | x | x | 5.3% | x | -2.0% | x
N/C(=N\OC(=O)c1ccccc1Cl)c1cccnc1 | 61.2* | 37.8* | -1.2% | u | -1.1% | 3.6%
O=C(NC(=S)NCCN1CCOCC1)c1ccc(F)cc1 | 43.6* | -2.3 | 5.4% | -10.3% | 13.3% | -0.2%
CC1=C(C(=O)Nc2ccccn2)C(c2ccccc2)n2ncnc2N1 (configuration not stated) | 11.2 | 15.1* | -15.8% | 5.1% | 9.5% | 0.4%
NC(=O)NC(CC(=O)NCCCc1ccccc1)c1ccccc1Cl (configuration not stated) | -6.3 | 1.8 | -3.2% | 1.8% | 3.6% | 5.9%
CC(C)(C)C(=O)O/N=C(\N)c1ccc(-c2csnn2)cc1 | 78.3* | 44.6* | 7.5% | 1.7% | -2.3% | -0.2%
Cc1ccc(S(=O)(=O)N2CCOCC2)cc1C(=O)Nc1nc(-c2cccnc2)cs1 | -10.8 | 1.4 | -9.8% | 1.7% | 2.1% | -7.7%
CCOC(=O)CCSc1nc(C)c2ccccc2n1 | 57.4* | 18.3* | 2.7% | 5.9% | 0.1% | -0.7%
O=C(NNC(=O)c1ccccc1Cl)c1ccc2c(=O)n3c(nc2c1)CCC3 | x | x | -2.5% | x | 3.9% | x
CCCCC(=O)O[C@]1(C(=O)CO)CCC2C3CCC4=CC(=O)CCC4(C)C3C(O)CC21C (some centres not stated) | x | x | x | x | -3.0% | x
CC(=O)c1c(C)[nH]c(C(=O)NC(C)c2ccccc2)c1C (configuration not stated) | 14.3 | 14.3 | 0.5% | -4.0% | -0.5% | 4.5%
CC(=O)c1ccc(N(C(=O)c2ccco2)C(C(=O)NC2CCCC2)c2cccs2)cc1 (configuration not stated) | 25.5 | 28.5* | -15.9% | -2.4% | -6.0% | x
Cc1ccc(OCC(=O)N/N=C/c2cccn2C)cc1 | 7.8 | 3.4 | 8.5% | -6.9% | -4.5% | 1.4%
CCN(C(=O)c1cc2c(=O)n3cccc(C)c3nc2s1)C1CCCCC1 | 1.3 | 15.3 | 2.8% | 0.0% | 6.3% | -3.3%
CCNc1nnc(-c2ccc(C)cc2)o1 | 106.7* | 42.4* | -0.3% | -1.9% | -6.2% | -0.9%
SMILES | Shiga inhibitor | CHX counter | Sm TGR inh | LmPK inh | Tb PYK inh | FBPA Giardia inh
CCCCCCCCSC1=CC(=O)C(OC)=C(OC)C1=O | x | x | x | x | 14.1µM* | x
Cc1cc(NC(=O)CSCC(=O)Nc2cccc(S(=O)(=O)N3CCCCCC3)c2)no1 | x | x | -3.0% | x | -3.9% | x
COc1ccc(-c2nc(N)n(C(=O)c3ccco3)n2)cc1 | 3.3 | 11.8 | -7.2% | -6.2% | -4.0% | 1.2%
O=C(NCC(c1ccco1)S(=O)(=O)c1cccs1)c1c(F)cccc1F (configuration not stated) | x | x | 0.708µM* | x | -0.3% | x
O=C(Nc1nccs1)c1ccc(Cl)c([N+](=O)[O-])c1 | 42.9 | 42.8* | -10.9% | 1.5% | 0.2% | 9.1%
CC(C)c1nnc(NC(=O)CS(=O)(=O)c2ccccc2)s1 | -5.7 | -4.1 | -9.0% | 0.1% | 0.0% | -16.8%
